Measurements published in the supplement of paper PMC10981050.
Where “and” joins values, the source holds several entries; their conditions need not be identical. Equal entries are not always repeated. Structures can show the parent of a compound that is named as a salt.

Legend:
Test in all cases: cell viability relative to vehicle control; higher = less cytotoxic
Settings in all cases: 10 µM
K562 = test system: K562
Procedure, shortened: (§1)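 CRISPR-edited mutant clones and isogenic wild-type clones from four leukaemia lines were screened against Selleck bioactive, kinase and epigenetic probe libraries, with identity-inconsistent compounds excluded. Each compound was acoustically dispensed at a single 10 µM dose into 384-well plates holding 2000 cells in 50 µL medium per well. After 48 h the supernatant was removed and CellTiter-Glo luminescence was read. Viability was expressed as percent of the on-plate vehicle control and analysed in Genedata Screener.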

MARIMO = test system: MARIMO
Procedure, shortened: as §1

MOLM14 = test system: MOLM14
Procedure, shortened: as §1

OCI-AML2 = test system: OCI-AML2
Procedure, shortened: as §1

SMILES	cell viability (K562; SRSF2 genotype: SRSF2 P95H/wt)	cell viability (K562; SRSF2 genotype: SRSF2 wt/wt)	cell viability (MARIMO; SRSF2 genotype: SRSF2 P95H/wt)	cell viability (MARIMO; SRSF2 genotype: SRSF2 wt/wt)	cell viability (MOLM14; SRSF2 genotype: SRSF2 P95H/wt)	cell viability (MOLM14; SRSF2 genotype: SRSF2 wt/wt)	cell viability (OCI-AML2; SRSF2 genotype: P95H/wt)	cell viability (OCI-AML2; SRSF2 genotype: wt/wt)
CC(=O)O[C@H]1C[C@@H]2CC[C@@H]3[C@H](CC[C@@]4(C)[C@H]3C[C@H]([N+]3(C)CCCCC3)[C@@H]4OC(C)=O)[C@@]2(C)C[C@@H]1N1CCCCC1 [Vecuronium Bromide]	101% and 109%	109%	105%	103%	99.8%	101%	111%	109%
COc1ccc(C(C)=O)c(O)c1 [Paeonol (Peonol)]	103% and 101%	99.5%	104%	97.9%	102%	102%	98.3%	91.5%
O=C1C[C@@H](c2ccc(O[C@@H]3O[C@H](CO)[C@@H](O)[C@H](O)[C@H]3O)cc2)Oc2cc(O)ccc21 [Liquiritin]	92.3% and 81.1%	83.8%	83.3%	90.1%	86.4%	89%	96.5%	91.4%
O=c1ccc2ccc(O)c(O)c2o1 [Daphnetin]	79.5% and 82.3%	83.5%	75.2%	89%	84.4%	93.2%	81.4%	86.2%
O=C(O)CCCC[C@@H]1SC[C@@H]2NC(=O)N[C@@H]21 [Biotin (Vitamin B7)]	101% and 100%	96.3%	104%	103%	102%	108%	102%	99.2%
CCCCOc1ccc(C(=O)CCN2CCCCC2)cc1 [Dyclonine hydrochloride]	80.7% and 80.8%	80.6%	77.8%	68.7%	49.2%	76.4%	64.5%	64.2%
COc1cc(N)c(Cl)cc1C(=O)NC1CCN(CCCOc2ccc(F)cc2)CC1OC (configuration not stated) [Cisapride hydrate]	93.4% and 92.3%	95.5%	93.3%	105%	99.8%	102%	105%	99.8%
Fc1ccc(Cn2c(Cl)nc3ccccc32)cc1 [2-Chloro-1-(4-fluorobenzyl)benzimidazole]	77.4% and 80.8%	86.5%	64.6%	64.5%	77.2%	84%	28.5%	36.5%
COc1cc2nccc(Oc3ccc(NC(=O)C4(C(=O)Nc5ccc(F)cc5)CC4)cc3)c2cc1OC	9.94% and 12.3%	20.6%	69.1%	66.8%	5.29%	5.9%	19.2%	28%
Cc1nc2cc(F)c(F)cc2n1-c1cncc(Nc2ccc(C(F)(F)F)cc2)n1	10.5% and 26.5%	28%	8.44%	6.32%	11.7%	2.75%	6.57%	9.7%
C[C@H]1COC2=C1C(=O)C(=O)c1c2ccc2c1CCCC2(C)C [Cryptotanshinone]	32.1% and 18.5%	47.8%	60.3%	76.1%	58.6%	69.2%	42.7%	46.5%
CCN(C(=O)c1c(O)c2c(Cl)cccc2n(C)c1=O)c1ccccc1	98.8% and 96.5%	96.4%	92.4%	99.1%	84.1%	93.4%	87.9%	99.8%
CC(O)c1ccc(S(=O)(=O)NC(=O)NC2CCCCC2)cc1 (configuration not stated) [Hydroxyhexamide]	106% and 96%	107%	103%	99%	101%	104%	104%	106%
COc1cccc(C(N)=O)c1 [3-Methoxybenzamide]	106% and 99.6%	111%	104%	102%	103%	107%	101%	115%
O=C(O)CC(O)C(=O)O (configuration not stated) [Malic acid]	82.4% and 82.1%	83.7%	99.6%	88.9%	77.2%	101%	102%	104%
CCCC(CCC)C(=O)O [Divalproex sodium]	105% and 102%	103%	101%	111%	105%	105%	93.3%	108%
CCOc1nc2cccc(C(=O)OC(C)OC(=O)OC3CCCCC3)c2n1Cc1ccc(-c2ccccc2-c2nn[nH]n2)cc1 (configuration not stated) [Candesartan cilexetil (Atacand)]	95.6% and 97.9%	75.5%	98.8%	106%	62.2%	87.1%	90%	72.1%
CCCCOc1nc(N)c2c(n1)N(Cc1cccc(CN3CCCC3)c1)CC(=O)N2	86.2% and 92.1%	90%	87%	91.3%	97.2%	93.4%	97.4%	90.6%
COc1cc2c(cc1OC)[C@H]1C[C@@H](OC(=O)[C@@H](N)C(C)C)[C@H](CC(C)C)CN1CC2 [Valbenazine tosylate]	93.2% and 97.7%	101%	108%	93.9%	103%	106%	97.2%	96.9%
N[C@@H](Cc1c[nH]c2ccc(O)cc12)C(=O)O [5-hydroxytryptophan (5-HTP)]	106% and 102%	94.2%	99.8%	103%	93.3%	99.1%	94.5%	104%

SMILES	cell viability (K562; SRSF2 genotype: SRSF2 P95H/wt)	cell viability (K562; SRSF2 genotype: SRSF2 wt/wt)	cell viability (MARIMO; SRSF2 genotype: SRSF2 P95H/wt)	cell viability (MARIMO; SRSF2 genotype: SRSF2 wt/wt)	cell viability (MOLM14; SRSF2 genotype: SRSF2 P95H/wt)	cell viability (MOLM14; SRSF2 genotype: SRSF2 wt/wt)	cell viability (OCI-AML2; SRSF2 genotype: P95H/wt)	cell viability (OCI-AML2; SRSF2 genotype: wt/wt)
CC(C)(O[C@@H]1O[C@H](CO)[C@@H](O)[C@H](O)[C@H]1O)[C@H]1Cc2cc3ccc(=O)oc3cc2O1 [Nodakenin]	101% and 107%	109%	98.7%	101%	110%	100%	106%	103%
CCCCCCCCCC(=O)OCC(COC(=O)CCCCCCCCC)OC(=O)CCCCCCCCC [Glyceryl tridecanoate]	105% and 101%	100%	106%	114%	100%	104%	97.2%	98.6%
O=C(NC1CCN(CCCCC2(C(=O)NCC(F)(F)F)c3ccccc3-c3ccccc32)CC1)c1ccccc1-c1ccc(C(F)(F)F)cc1 [Lomitapide]	0.51% and 0.47%	0.4%	0.42%	0.43%	0.37%	0.37%	0.35%	0.46%
CC1(C)Cc2c(sc(NC(=O)c3ccn[nH]3)c2C(N)=O)C(C)(C)O1	103% and 101%	109%	96.6%	93.3%	110%	102%	101%	104%
Cc1cc(C)nc(NC(=S)N2CCN(Cc3ccc(C(F)(F)F)cc3)CC2)c1	71.2% and 80.6%	73.2%	67.4%	64.5%	77.3%	86.6%	37.8%	54%
COc1ccc(CC2c3cc(OC)c(OC)cc3CC[N+]2(C)CCC(=O)OCCCCCOC(=O)CC[N+]2(C)CCc3cc(OC)c(OC)cc3C2Cc2ccc(OC)c(OC)c2)cc1OC (configuration not stated) [Atracurium besylate]	90% and 97.2%	87.9%	87.3%	84.9%	75%	97.1%	115%	108%
Cc1ccc2nc(NCCN)c3ncc(C)n3c2c1	37.6% and 36.4%	34.5%	7.18%	3%	1.38%	0.62%	2.44%	13%
COc1ccc(C(=O)CC(=O)c2ccc(C(C)(C)C)cc2)cc1 [Avobenzone (Parsol 1789)]	87.3% and 92.5%	91.8%	77.2%	92.6%	87.6%	98.9%	61.2%	76.8%
O=C(C[S+]([O-])Cc1ccco1)NC/C=C\COc1cc(CN2CCCCC2)ccn1 (configuration not stated) [Lafutidine]	104% and 105%	102%	104%	104%	96.9%	101%	105%	108%
NCCc1c[nH]cn1 [Histamine]	96.1% and 97.6%	91.1%	84%	93%	56%	63.6%	81.6%	82.4%
Cc1ccc(-c2cc(C(F)(F)F)nn2-c2ccc(S(N)(=O)=O)cc2)cc1 [Celecoxib]	94.3% and 106%	94.1%	99.1%	104%	101%	101%	122%	96.5%
Oc1ccc2ccccc2c1N=Nc1ccc(N=Nc2ccccc2)cc1 [Solvent Red 23]	83.7% and 81.2%	82%	82.6%	90.8%	76%	85.3%	75.3%	78.7%
Cc1cc2c(C(=O)NCC(C)c3ccccc3)c(O)c(O)cc2c(O)c1-c1c(C)cc2c(C(=O)NCC(C)c3ccccc3)c(O)c(O)cc2c1O (configuration not stated) [Sabutoclax]	1.68% and 1.16%	2.42%	12.7%	13.8%	22.8%	13.7%	22.6%	36%
COC(=O)[C@]12CCC(C)(C)C[C@H]1[C@H]1C(=O)C=C3[C@@]4(C)C=C(C#N)C(=O)C(C)(C)[C@@H]4CC[C@@]3(C)[C@]1(C)CC2 [Bardoxolone Methyl]	2.03% and 0.75%	1.02%	0.23%	0.28%	0.15%	0.13%	0.19%	0.13%
N#Cc1ccc(Oc2ccc3c(c2)COB3O)cc1 [Crisaborole (AN2728)]	93.3% and 84%	90.8%	73.8%	72.9%	68.2%	77.7%	90%	79.3%
Cn1nnnc1SCC1=C(C(=O)O)N2C(=O)[C@@H](NC(=O)[C@H](OC=O)c3ccccc3)[C@H]2SC1 [S3638 Cefamandole (nafate).cdx]	103% and 97.5%	102%	97.5%	103%	99.4%	104%	97.7%	97.6%
COc1ccc2[nH]c([S@@+]([O-])Cc3ncc(C)c(OC)c3C)nc2c1 [Esomeprazole sodium]	98.5% and 100%	94.4%	98.8%	99.8%	97.4%	90.9%	96%	91.8%
Oc1nc(-c2ccc(C(F)(F)F)cc2)nc2c1CSCC2	105% and 99.2%	105%	104%	105%	94%	95.5%	94.6%	96.7%
O=C(O)c1cn(C2CC2)c2cc(Cl)c(F)cc2c1=O [Fluoroquinolonic Acid]	108% and 104%	108%	97.5%	101%	104%	110%	104%	110%
